{
  "source": "PubChem BioAssay (EPA / NIEHS)",
  "note": "Values joined by “and” are separate entries in the source; they are usually repeats but may differ in a detail not shown here. Equal values may be shown once. The source holds several records for some structures; these can differ, active in one and inactive in another. Active and inactive are the calls of the source. How the source made its calls: active means hit-call score of the fitted dose curve at least 0.9, where 1 is the maximum; inactive means score below 0.9.",
  "data": [
    {"read-out": "TIMP metallopeptidase inhibitor 1 (TIMP1), TIMP1 (gene 7076)", "test": "BSK_hDFCGF_TIMP1: BioMAP Diversity Plus: hDFCGF Assay for TIMP metallopeptidase inhibitor 1 (TIMP1) Biomarker Activity (AID 2283062)", "settings": "primary human foreskin fibroblasts; actives raise or lower the signal", "procedure": "BSK_hDFCGF is a cell-based, multiplexed-readout assay that uses foreskin fibroblast, a human skin primary cell, with measurements taken at 24 hours after chemical dosing in a 96-well plate.BSK_hDFCGF_TIMP1 is an assay component measured in the BSK_hDFCGF assay. It measures TIMP-1 antibody related to regulation of gene expression using ELISA technology.Data from the assay component BSK_hDFCGF_TIMP1 was analyzed into 1 assay endpoint. This assay endpoint, BSK_hDFCGF_TIMP1, was analyzed with bidirectional fitting relative to DMSO as the negative control and baseline of activity. Using a type of binding reporter, gain or loss-of-signal activity can be used to understand changes in the signaling as they relate to the gene TIMP1. Furthermore, this assay endpoint can be referred to as a primary readout, because this assay has produced multiple assay endpoints where this one serves a signaling function. To generalize the intended target to other relatable targets, this assay endpoint is annotated to the protease inhibitor intended target family, where the subfamily is metalloproteinase inhibitor.\nThe levels of cell surface (or secreted, indicated by the prefix \"s\") biomarker endpoints were measured by ELISA. Overt cytotoxicity to cells in confluent adherent cultures (all systems other than the BT system) was assessed by measuring total protein levels using sulforhodamine B (SRB) staining in parallel cultures at the time of biomarker measurements, indicated as SRB endpoints. For proliferation assays for adherent cell types, individual cell types are cultured at sub-confluence and relative cell numbers quantified by SRB staining at time points optimized for each system (48 h: 3C and CASM3C systems; 72 h: BT and HDF3CGF systems; 96 h: SAg system). SRB was performed by staining cells with 0.1% SRB after fixation with 10% TCA and reading wells at 560 nm.Viability and proliferation of PBMC (T cells) was quantified by Alamar Blue reduction for the SAg and BT systems. For PBMC viability (referred to as PBMC Cytotoxicity within the assay endpoint names), cells were plated (75,000/well in a 96-well plate) and then chemical samples added for 1 h before addition of activators, SEB and TSST-1 (20 ng/mL final concentration each). Cells were incubated for 90 h. Then, Alamar Blue (20 uL/well) (Invitrogen, Cat DAL1100) was added for 6 h, and the plates were read with a fluorescence microplate reader at 546/580 nm (excitation/emission). For PBMC proliferation, cells were plated and activated as above but incubated for only 16 h prior to addition of Alamar Blue. Plates were read after 6 h.", "values": [
      {"smiles": "CCNc1nc(NC(C)C)nc(SC)n1", "outcome": "inactive"},
      {"smiles": "CCC(C)(CC)c1cc(NC(=O)c2c(OC)cccc2OC)on1", "outcome": "inactive"},
      {"smiles": "Cc1ccccc1O", "outcome": "inactive"},
      {"smiles": "O=S(=O)(O)C(F)(F)C(F)(F)C(F)(F)C(F)(F)C(F)(F)C(F)(F)F", "outcome": "inactive"},
      {"smiles": "CCCN(CCC)N=O", "outcome": "inactive"},
      {"smiles": "CCOP(=S)(OCC)SCSC(C)(C)C", "outcome": "inactive"},
      {"smiles": "Sc1ccccc1", "outcome": "inactive"},
      {"smiles": "CN(C)c1nc(=O)n(C2CCCCC2)c(=O)n1C", "outcome": "inactive"},
      {"smiles": "Nc1ccc(-c2ccc(N)cc2)cc1", "outcome": "inactive"},
      {"smiles": "O=C(O)C(F)(F)C(F)(F)C(F)(F)C(F)(F)C(F)(F)C(F)(F)C(F)(F)C(F)(F)F", "outcome": "inactive"},
      {"smiles": "CO/C=C(/C(=O)OC)c1ccccc1COc1cccc(C(F)(F)F)n1", "outcome": "inactive"},
      {"smiles": "Oc1c(Cl)c(Cl)c(Cl)c(Cl)c1Cl", "outcome": "inactive", "AC50": "13.7 µM (active)"},
      {"smiles": "C=CC(=O)NCNC(=O)C=C", "outcome": "inactive"},
      {"smiles": "CC(c1ccc(O)cc1)(c1ccc(O)cc1)c1ccc(O)cc1", "outcome": "inactive"},
      {"smiles": "N#Cc1ccc(N(CC(N)=O)CC(F)(F)F)cc1C(F)(F)F", "outcome": "inactive"},
      {"smiles": "Cc1ccc(O)c(C)c1", "outcome": "inactive"},
      {"smiles": "C=CC(N)=O", "outcome": "inactive"},
      {"smiles": "Cc1cccc([N+](=O)[O-])c1", "outcome": "inactive"},
      {"smiles": "C[C@]12CCC(=O)C=C1CC[C@@H]1[C@@H]2CC[C@@]2(C)[C@H]1CC[C@]2(C)O", "outcome": "inactive"},
      {"smiles": "O=NN(c1ccccc1)c1ccccc1", "outcome": "inactive"},
      {"smiles": "CC#Cc1cc(C)nc(Nc2ccccc2)n1", "outcome": "inactive"},
      {"smiles": "Oc1ccc(C(c2ccc(O)cc2)(C(F)(F)F)C(F)(F)F)cc1", "AC50": "15.8 µM (active)"},
      {"smiles": "CCCCCCCCCc1ccc(O)cc1", "AC50": "16.9 µM (active)"},
      {"smiles": "NS(=O)(=O)C(F)(F)C(F)(F)C(F)(F)C(F)(F)C(F)(F)C(F)(F)C(F)(F)C(F)(F)F", "AC50": "34.4 µM (active) and 53.2 µM (active) and 54.7 µM (active)"},
      {"smiles": "Clc1ccc(C(Cl)(Cl)Cl)cc1", "outcome": "inactive"},
      {"smiles": "ClC1=C(Cl)[C@]2(Cl)[C@@H]3[C@@H](Cl)[C@H]4O[C@H]4[C@@H]3C1(Cl)C2(Cl)Cl", "outcome": "inactive"},
      {"smiles": "O=C(O)C(F)(F)C(F)(F)C(F)(F)C(F)(F)C(F)(F)C(F)(F)C(F)(F)C(F)(F)C(F)(F)F", "AC50": "35 µM (active) and 22.2 µM (active) and 39.3 µM (active)"},
      {"smiles": "CCOC(=O)C(O)(c1ccc(Cl)cc1)c1ccc(Cl)cc1", "outcome": "inactive"},
      {"smiles": "c1cc2ccc3cccc4ccc(c1)c2c34", "outcome": "inactive"},
      {"smiles": "O=S(=O)(O)C(F)(F)C(F)(F)C(F)(F)C(F)(F)F", "outcome": "inactive"},
      {"smiles": "Cc1cc(-c2ccc(N)c(C)c2)ccc1N", "outcome": "inactive"},
      {"smiles": "CC1=C2C[C@H]3[C@@H](CC=C4C[C@@H](O)CC[C@@]43C)[C@@H]2CC[C@]12O[C@@H]1C[C@H](C)CN[C@H]1[C@H]2C", "outcome": "inactive"},
      {"smiles": "c1ccc(-c2ccccc2)cc1", "outcome": "inactive"},
      {"smiles": "CCC(C)c1cc([N+](=O)[O-])cc([N+](=O)[O-])c1O", "note": "(stereo not given)", "outcome": "inactive"},
      {"smiles": "COS(=O)(=O)OC", "outcome": "inactive"},
      {"smiles": "CCCCCCOC(=O)c1ccccc1C(=O)OCCCCCC", "outcome": "inactive"},
      {"smiles": "O=C(NC(=O)c1cc(F)c(F)cc1Cl)Nc1cc(F)ccc1N1CCC(C(=O)O)CC1", "outcome": "inactive"},
      {"smiles": "O=C(NC(=O)c1c(F)cccc1F)Nc1cc(Cl)c(OC(F)(F)C(F)F)c(Cl)c1", "outcome": "inactive"},
      {"smiles": "ClC(Cl)=C(c1ccc(Cl)cc1)c1ccc(Cl)cc1", "AC50": "30 µM (active)"}
    ]}
  ]
}
